Experimental data published in PubChem BioAssay (NCATS).
Several values for one entry are separate records, joined by “and”; a condition that tells them apart may be missing. Equal entries are not always repeated. Results filed as inconclusive are left out. Where a call stands in place of a potency, no number is given. Activity calls are given as the source filed them. The call rests on the fitted dose curve.

Assays:
[1] = Cytotoxicity counterscreen for inhibitors of SARS-CoV-2 cell entry (AID 1645845); details: cell viability (SARS-CoV-2 entry assay cells); series mostly up to 57.1 µM; further: nearly all actives have a fitted effect of over 50% in size
Summary of the method: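 ATP-content luminescence (ATPLite 1step, 15 min RT) read after 48 h compound exposure of Expi293F cells stably expressing human ACE2; normalized to cells-only wells and media-only wells.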

[2] = Primary qHTS to identify inhibitors of SARS-CoV-2 cell entry (AID 1645846); details: SARS-CoV-2 pseudovirus cell entry assay, luminescence; activity change, negative = inhibition: at 57.1 µM (top of the series) unless noted; series mostly up to 57.1 µM; further: nearly all actives have a fitted effect of over 45% in size
Summary of the method: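 HEK293 cells stably expressing human ACE2, pre-treated 1 h with compound, then infected with MLV particles pseudotyped with Wuhan-Hu-1 spike (C-terminal 19-aa truncation). Luciferase luminescence after 48 h at 37 °C, normalised to spike PP and bald PP.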

[3] = VSVG counterscreen qHTS to identify inhibitors of SARS-CoV-2 cell entry (AID 1645847); details: VSV-G pseudotyped particle entry, luciferase; series mostly up to 57.2 µM; further: nearly all actives have a fitted effect of over 65% in size
Summary of the method: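 HEK293-ACE2 cells (Expi293F, human ACE2) pretreated 1 h with compound, then infected with MLV-based VSV-G pseudotyped particles for 48 h at 37 C; luciferase luminescence normalized to VSV-G PP and bald PP wells.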
Potency means the concentration at half of the fitted maximal effect.

## CC1(C)[C@@H](OC(=O)CCC(=O)O)CC[C@]2(C)[C@H]3C(=O)C=C4[C@@H]5C[C@@](C)(C(=O)O)CC[C@]5(C)CC[C@@]4(C)[C@]3(C)CC[C@@H]12
[1]
  Potency: inactive
[2]
  Potency: inactive

## C[C@]12C=CC(=O)C=C1CC[C@H]1[C@@H]3C[C@@H](O)[C@](O)(C(=O)CO)[C@@]3(C)C[C@H](O)[C@@]12F
[1]
  Potency: inactive
[2]
  activity change, negative = inhibition: 4.58%

## C[N+]12CCC(CC1)C(OC(=O)C(O)(c1ccccc1)c1ccccc1)C2 (stereo not given)
[1]
  Potency: inactive
[2]
  Potency: inactive

## CN(Cc1ccc(C(C)(C)C)cc1)Cc1cccc2ccccc12
[1]
  Potency: inactive
[2]
  activity change, negative = inhibition: 2.25%

## CCOC(=O)c1cc(=O)c2c(OCC(COc3cccc4oc(C(=O)OCC)cc(=O)c34)OC(=O)[C@@H](N)CCCCN)cccc2o1
[1]
  Potency: inactive
[2]
  Potency: inactive

## CC1=C(C)C(=O)C(C(CCCCCC(=O)O)c2ccccc2)=C(C)C1=O (stereo not given)
[1]
  Potency: inactive
[2]
  Potency: inactive

## O=C(OCc1ccccc1)c1ccc(O)cc1
[1]
  Potency: inactive
[2]
  Potency: inactive

## O=C(O)CCC(=O)Nc1ccc(S(=O)(=O)Nc2nccs2)cc1
[1]
  Potency: inactive
[2]
  Potency: inactive

## C[C@H](N)C(=O)N[C@@H](C)C(=O)NC1[C@H]2CN(c3nc4c(cc3F)c(=O)c(C(=O)O)cn4-c3ccc(F)cc3F)C[C@@H]12 (stereo not given in full)
[1]
  Potency: inactive
[2]
  activity change, negative = inhibition: -23%

## CC(=O)[C@@]1(O)CC[C@H]2[C@@H]3C[C@H](C)C4=CC(=O)CC[C@]4(C)[C@H]3CC[C@@]21C
[1]
  Potency: inactive
[2]
  Potency: inactive

## CN(C)C(=S)SC(=S)N(C)C
[1]
  Potency: 3.55 µM (active)
[2]
  Potency: 1 µM (active)

## COc1ccccc1N1CCN(CCCNc2cc(=O)n(C)c(=O)n2C)CC1
[1]
  Potency: inactive
[2]
  activity change, negative = inhibition: -0.464%

## CN(CCCN1c2ccccc2CCc2ccccc21)CC(=O)c1ccc(Cl)cc1
[1]
  Potency: inactive
[2]
  activity change, negative = inhibition: -5.87%

## O=c1cc(CO)occ1O
[1]
  Potency: inactive
[2]
  Potency: inactive

## C[N+]1(CC2COC(c3ccccc3)(C3CCCCC3)O2)CCCCC1 (stereo not given)
[1]
  Potency: inactive
[2]
  activity change, negative = inhibition: -2.6%

## C#C[C@]1(O)CC[C@H]2[C@@H]3CCC4=CC(=O)CC[C@@H]4[C@H]3CC[C@@]21C
[1]
  Potency: inactive
[2]
  activity change, negative = inhibition: 3.31%

## c1ccc2[nH]c(-c3cscn3)nc2c1
[1]
  Potency: inactive
[2]
  Potency: inactive

## COc1cc(NS(=O)(=O)c2ccc(N)cc2)ncn1
[1]
  Potency: inactive
[2]
  Potency: inactive

## Cn1c(=O)c2c(ncn2CC2OCCO2)n(C)c1=O
[1]
  Potency: inactive
[2]
  activity change, negative = inhibition: -5.86%

## COc1ccc2c(c1)c(CC(=O)OCC(=O)O)c(C)n2C(=O)c1ccc(Cl)cc1
[1]
  Potency: inactive
[2]
  Potency: inactive

## CCCn1cnc2c1c(=O)n(CCCCC(C)=O)c(=O)n2C
[1]
  Potency: inactive
[2]
  Potency: inactive

## CN(C)[C@@H]1C(=O)C(C(=O)NCN2CCCC2)=C(O)[C@@]2(O)C(=O)C3=C(O)c4c(O)cccc4[C@@](C)(O)C3C[C@@H]12 (stereo not given in full)
[1]
  Potency: inactive
[2]
  Potency: inactive

## CC(COc1ccccc1)NC(C)C(O)c1ccc(O)cc1 (stereo not given)
[1]
  Potency: inactive
[2]
  Potency: inactive

## CCOC(=O)n1ccn(C)c1=S
[1]
  Potency: inactive
[2]
  Potency: inactive

## NC(N)=NCCC[C@H](N)C(=O)O
[1]
  outcome: inactive [at 5.25 µM]
[2]
  outcome: inactive [at 5.25 µM]

## CCC(=O)O[C@]1(C(=O)COC)[C@@H](C)C[C@H]2[C@@H]3CCC4=CC(=O)C=C[C@]4(C)C3(F)[C@@H](O)C[C@@]21C (stereo not given in full)
[1]
  Potency: inactive
[2]
  Potency: inactive

## CCCCCCCCCCCCCCCCCCOCC(O)CO (stereo not given)
[1]
  Potency: inactive
[2]
  activity change, negative = inhibition: 2.2%

## O=C(O)CCC(=O)OC[C@@H](NC(=O)C(Cl)Cl)[C@H](O)c1ccc([N+](=O)[O-])cc1
[1]
  Potency: inactive
[2]
  activity change, negative = inhibition: -2.41%

## Cn1c(=O)c2c(ncn2C)n(C)c1=O
[1]
  Potency: inactive
[2]
  activity change, negative = inhibition: 0.143% and -10.1%

## CCCCC(=O)O[C@]1(C(=O)CO)[C@@H](C)C[C@H]2[C@@H]3CCC4=CC(=O)C=C[C@]4(C)[C@@]3(F)[C@@H](O)C[C@@]21C
[1]
  Potency: inactive
[2]
  Potency: inactive

## NC(=O)C1(N2CCCCC2)CCN(CCCC(=O)c2ccc(F)cc2)CC1
[1]
  Potency: inactive
[2]
  activity change, negative = inhibition: 3.21%

## CCCC(=O)O[C@]1(C(=O)CC)CC[C@H]2[C@@H]3CCC4=CC(=O)CC[C@]4(C)[C@H]3[C@@H](O)C[C@@]21C
[1]
  Potency: inactive
[2]
  Potency: inactive

## Cc1nc(C2CCCCC2)c(-c2ccc(S(N)(=O)=O)c(F)c2)o1
[1]
  Potency: inactive
[2]
  Potency: inactive

## CCOc1c(N2CCOCC2)cnn(C)c1=O
[1]
  Potency: inactive
[2]
  Potency: inactive

## CC(C)(C)C(=O)OCOC(=O)[C@@H]1N2C(=O)[C@@H](NC(=O)[C@H](N)c3ccccc3)[C@H]2SC1(C)C
[1]
  Potency: inactive
[2]
  activity change, negative = inhibition: -12.4%

## NS(=O)(=O)c1cc(C(=O)O)c(NCc2ccco2)cc1Cl
[1]
  Potency: inactive
[2]
  Potency: inactive

## CC(C)COCC(CN(Cc1ccccc1)c1ccccc1)N1CCCC1 (stereo not given)
[1]
  Potency: inactive
[2]
  Potency: 14.1 µM (active)

## CC(=O)CCC(=O)O
[1]
  Potency: inactive
[2]
  Potency: inactive

## CNC(=O)c1c(I)c(NC(=O)CCCCC(=O)Nc2c(I)c(C(=O)O)c(I)c(C(=O)NC)c2I)c(I)c(C(=O)O)c1I
[1]
  Potency: inactive
[2]
  Potency: inactive

## O=c1[nH]cnc2c1ncn2[C@@H]1O[C@H](CO)[C@@H](O)[C@H]1O
[1]
  Potency: inactive
[2]
  Potency: inactive

## OCc1ccccc1O
[1]
  Potency: inactive
[2]
  Potency: inactive

## O=C(O)COC(=O)Cc1ccccc1Nc1c(Cl)cccc1Cl
[1]
  Potency: inactive
[2]
  Potency: inactive

## Cc1[nH]c(=O)c(C#N)cc1-c1ccc2nccn2c1
[1]
  Potency: inactive
[2]
  Potency: inactive

## FC(F)(F)C(Cl)Br (stereo not given)
[1]
  Potency: inactive
[2]
  activity change, negative = inhibition: -18.5%

## C[C@]12CCC(=O)C=C1[C@@H]1C[C@@H]1[C@H]1[C@@H]3[C@@H]4C[C@@H]4[C@@]4(CCC(=O)O4)[C@@]3(C)CC[C@@H]12
[1]
  Potency: inactive
[2]
  activity change, negative = inhibition: 0.82% and 2.72%

## C[C@]12CC[C@@H]3c4ccc(O)cc4CC[C@H]3[C@@H]1C[C@@H](O)[C@@H]2O
[1]
  Potency: inactive
[2]
  activity change, negative = inhibition: -20% and -12.5%

## CC(C)(C)NCC(O)COc1cccc2c1CCC(=O)N2 (stereo not given)
[1]
  Potency: inactive
[2]
  Potency: inactive

## CCN(CCCCOC(=O)c1ccc(OC)c(OC)c1)C(C)Cc1ccc(OC)cc1 (stereo not given)
[1]
  Potency: inactive
[2]
  Potency: 14.1 µM (active)

## CCCCC[C@H](O)C=C[C@H]1[C@H](O)CC(=O)[C@H]1CC=CCCCC(=O)O
[1]
  Potency: inactive
[2]
  Potency: inactive

## O=C(CCCCCCCCC#CI)Oc1ccccc1
[1]
  Potency: inactive
[2]
  activity change, negative = inhibition: 1.58%

## C/C=C/C(=O)N(CC)c1ccccc1C
[1]
  Potency: inactive
[2]
  Potency: inactive
  activity change, negative = inhibition: -9.15%

## C[C@]12CCC(=O)C=C1CC[C@@H]1[C@@H]2[C@@H](O)C[C@@]2(C)[C@H]1CC[C@]2(O)C(=O)CO
[1]
  Potency: inactive
[2]
  Potency: inactive
  activity change, negative = inhibition: 4.28%

## NC(=O)c1ncn([C@@H]2O[C@H](CO)[C@@H](O)[C@H]2O)c1N
[1]
  Potency: inactive
[2]
  Potency: inactive
  activity change, negative = inhibition: -18.5%

## O=C(NCC1CN(c2ccc(N3CCOCC3=O)cc2)C(=O)O1)c1ccc(Cl)s1 (stereo not given)
[1]
  Potency: inactive
[2]
  activity change, negative = inhibition: -26.5% and -55.1%
[3]
  Potency: 1.71 µM (active)

## O=C(O)c1cccc(-c2noc(-c3ccccc3F)n2)c1
[1]
  Potency: 6.31 µM (active)
[2]
  Potency: inactive
  activity change, negative = inhibition: -78%

## OC1C(O)C(O)C(O)C(O)C1O (stereo not given)
[1]
  Potency: inactive
[2]
  activity change, negative = inhibition: -22.4%

## CN(C)CCCOC1(Cc2ccccc2)CCCCCC1
[2]
  activity change, negative = inhibition: -0.0488%

## Cc1cc(=O)oc2cc(O)ccc12
[1]
  Potency: inactive
[2]
  Potency: inactive
  activity change, negative = inhibition: -8.91%

## CC[C@H](NC(C)C)[C@H](O)c1ccc(O)c2[nH]c(=O)ccc12
[1]
  Potency: inactive
[2]
  Potency: inactive
  activity change, negative = inhibition: 1.27%

## NC(N)=NC(=O)c1nc(Cl)c(N)nc1N
[1]
  Potency: inactive
[2]
  Potency: inactive
  activity change, negative = inhibition: -0.658% [at 114 µM]

## Cc1cc(C(C)(C)C)c(O)c(C)c1CC1=NCCN1
[1]
  Potency: inactive
[2]
  Potency: inactive
  activity change, negative = inhibition: -17.1%

## CC(=O)OCC(=O)[C@@]12N=C(C)O[C@@H]1C[C@H]1[C@@H]3CCC4=CC(=O)C=C[C@]4(C)[C@H]3[C@@H](O)C[C@@]12C
[1]
  Potency: inactive
[2]
  Potency: inactive
  activity change, negative = inhibition: -14%

## CN(C)C(=O)Oc1cccc([N+](C)(C)C)c1
[2]
  activity change, negative = inhibition: -1.02%

## O=C(Nc1ccc([N+](=O)[O-])cc1Cl)c1cc(Cl)ccc1O
[2]
  Potency: 2.51 µM (active) and 8.91 µM (active)
